# The full data set covers some 7,900 targets. This sample favours those with a hit. About 0.6% of all pairs of compound and target were hits. A number with no mark means an inactive call.
# Experiments:
# Test in all cases: log2 fold change, soluble protein after heating vs DMSO (PISA); higher = thermal stabilisation; K562 cells, 10 uM, 30 min; active = over 0.2 and 3.5 SD of the protein, either way, in both replicates (recomputed)
# bafetinib = compound: Cc1ccc(NC(=O)c2ccc(CN3CC[C@H](N(C)C)C3)c(C(F)(F)F)c2)cc1Nc1nccc(-c2cncnc2)n1 [bafetinib]
# Procedure, shortened: (§1)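 Quantification of soluble protein used TMTpro 16plex LC-MS/MS, with channel sums equalised. Samples were the supernatant after 21,000xg for 90 min of pooled aliquots from K562 cells (2×10^6 cells/mL) treated with 10 μM compound for 30 min, heated for 3 min over 48°C-58°C, and extracted in PBS with 0.5% NP-40 at 4°C. Values, from duplicates, describe thermal stability against control samples on a log2 fold-change scale.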
# [1] = compound: Cc1cccc(CC(=O)N2CCc3c2ccc(-c2cn(C)c4ncnc(N)c24)c3F)n1
# Procedure, shortened: as §1
# nilotinib = compound: Cc1cn(-c2cc(NC(=O)c3ccc(C)c(Nc4nccc(-c5cccnc5)n4)c3)cc(C(F)(F)F)c2)cn1 [nilotinib]
# Procedure, shortened: as §1
# [2] = compound: Cc1nc(Nc2n[nH]c3c2CN(C(=O)N[C@H](CN(C)C)c2ccccc2)C3(C)C)c2sccc2n1
# Procedure, shortened: as §1
# dasatinib = compound: Cc1nc(Nc2ncc(C(=O)Nc3c(C)cccc3Cl)s2)cc(N2CCN(CCO)CC2)n1 [dasatinib]
# Procedure, shortened: as §1
# [3] = compound: Cc1ncc(-c2ccnc(Nc3ccc(S(C)(=O)=O)cc3)n2)n1C(C)C
# Procedure, shortened: as §1
# [4] = compound: Cn1cc(-c2ccc3c(c2)CCN3C(=O)Cc2cccc(C(F)(F)F)c2)c2c(N)ncnc21
# Procedure, shortened: as §1
# [5] = compound: Cn1cc(-c2ccc3nnc(C(F)(F)c4ccc5ncccc5c4)n3n2)cn1
# Procedure, shortened: as §1
# tipifarnib = compound: Cn1cncc1[C@@](N)(c1ccc(Cl)cc1)c1ccc2c(c1)c(-c1cccc(Cl)c1)cc(=O)n2C [tipifarnib]
# Procedure, shortened: as §1
# mubritinib = compound: FC(F)(F)c1ccc(/C=C/c2nc(COc3ccc(CCCCn4ccnn4)cc3)co2)cc1 [mubritinib]
# Procedure, shortened: as §1
# Chain of UniProt Q96AQ8 (Q96AQ8 whole entry, looked up): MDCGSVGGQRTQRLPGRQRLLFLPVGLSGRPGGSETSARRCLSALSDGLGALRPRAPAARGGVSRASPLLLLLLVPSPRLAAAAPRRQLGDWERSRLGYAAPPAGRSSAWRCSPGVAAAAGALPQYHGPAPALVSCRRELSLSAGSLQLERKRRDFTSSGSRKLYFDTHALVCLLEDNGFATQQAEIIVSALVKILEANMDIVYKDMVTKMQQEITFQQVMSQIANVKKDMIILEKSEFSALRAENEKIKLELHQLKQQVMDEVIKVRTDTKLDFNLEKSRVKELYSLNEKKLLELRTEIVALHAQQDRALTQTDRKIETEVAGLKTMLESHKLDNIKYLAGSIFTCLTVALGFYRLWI
# Chain of UniProt Q13418 (Q13418 whole entry, looked up): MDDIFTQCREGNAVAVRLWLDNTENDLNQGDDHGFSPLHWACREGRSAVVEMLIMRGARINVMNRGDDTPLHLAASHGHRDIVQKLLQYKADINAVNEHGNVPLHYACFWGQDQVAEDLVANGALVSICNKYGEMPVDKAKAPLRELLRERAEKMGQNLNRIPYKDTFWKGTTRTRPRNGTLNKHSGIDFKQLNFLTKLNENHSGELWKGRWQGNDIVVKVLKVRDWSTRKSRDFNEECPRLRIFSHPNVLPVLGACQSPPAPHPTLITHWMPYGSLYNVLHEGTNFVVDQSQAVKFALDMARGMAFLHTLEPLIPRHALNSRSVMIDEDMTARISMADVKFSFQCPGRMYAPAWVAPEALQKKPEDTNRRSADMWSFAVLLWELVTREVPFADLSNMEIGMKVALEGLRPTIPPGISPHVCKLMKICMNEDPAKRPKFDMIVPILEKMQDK
# Chain of UniProt Q9H0B6 (Q9H0B6 whole entry, looked up): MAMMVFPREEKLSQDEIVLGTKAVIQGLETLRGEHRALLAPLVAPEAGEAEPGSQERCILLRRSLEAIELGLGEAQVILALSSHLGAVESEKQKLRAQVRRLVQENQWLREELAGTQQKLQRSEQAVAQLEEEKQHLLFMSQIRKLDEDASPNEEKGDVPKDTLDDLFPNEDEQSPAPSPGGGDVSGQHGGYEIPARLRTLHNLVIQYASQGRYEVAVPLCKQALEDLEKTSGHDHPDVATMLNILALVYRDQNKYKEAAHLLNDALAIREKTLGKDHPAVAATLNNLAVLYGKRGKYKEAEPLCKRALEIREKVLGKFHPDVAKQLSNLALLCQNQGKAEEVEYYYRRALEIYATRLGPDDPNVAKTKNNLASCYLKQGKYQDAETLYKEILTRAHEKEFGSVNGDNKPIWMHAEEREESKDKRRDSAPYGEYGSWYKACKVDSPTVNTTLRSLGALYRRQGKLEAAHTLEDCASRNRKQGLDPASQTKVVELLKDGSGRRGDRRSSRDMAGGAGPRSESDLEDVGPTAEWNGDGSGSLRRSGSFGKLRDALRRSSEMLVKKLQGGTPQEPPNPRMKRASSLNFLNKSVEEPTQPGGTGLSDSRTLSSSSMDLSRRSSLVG
# Chain of UniProt Q9Y383 (Q9Y383 whole entry, looked up): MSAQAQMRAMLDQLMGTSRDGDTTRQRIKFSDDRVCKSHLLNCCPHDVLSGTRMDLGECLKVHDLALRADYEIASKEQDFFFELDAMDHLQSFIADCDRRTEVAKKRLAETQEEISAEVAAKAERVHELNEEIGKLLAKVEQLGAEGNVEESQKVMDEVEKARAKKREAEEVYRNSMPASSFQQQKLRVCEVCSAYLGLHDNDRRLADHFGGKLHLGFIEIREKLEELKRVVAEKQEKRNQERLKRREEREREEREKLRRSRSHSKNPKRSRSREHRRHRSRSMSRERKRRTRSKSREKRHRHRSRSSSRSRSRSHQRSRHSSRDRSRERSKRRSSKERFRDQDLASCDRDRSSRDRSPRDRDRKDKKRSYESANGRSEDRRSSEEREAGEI
# Chain of UniProt Q9BPX6 (Q9BPX6 whole entry, looked up): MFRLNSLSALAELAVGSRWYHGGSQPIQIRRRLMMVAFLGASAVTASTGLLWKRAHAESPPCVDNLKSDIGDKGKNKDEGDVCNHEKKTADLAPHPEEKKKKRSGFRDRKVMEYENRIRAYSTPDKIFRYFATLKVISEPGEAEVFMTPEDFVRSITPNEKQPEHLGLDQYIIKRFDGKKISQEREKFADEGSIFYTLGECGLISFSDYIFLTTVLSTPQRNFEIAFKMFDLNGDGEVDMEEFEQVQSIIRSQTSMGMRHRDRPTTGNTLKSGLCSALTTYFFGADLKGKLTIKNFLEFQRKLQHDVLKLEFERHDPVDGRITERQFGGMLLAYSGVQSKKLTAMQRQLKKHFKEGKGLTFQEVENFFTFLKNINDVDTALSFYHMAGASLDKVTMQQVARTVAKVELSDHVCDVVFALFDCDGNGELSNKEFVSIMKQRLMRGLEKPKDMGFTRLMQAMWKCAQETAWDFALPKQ
# Chain of UniProt O43318 (O43318 whole entry, looked up): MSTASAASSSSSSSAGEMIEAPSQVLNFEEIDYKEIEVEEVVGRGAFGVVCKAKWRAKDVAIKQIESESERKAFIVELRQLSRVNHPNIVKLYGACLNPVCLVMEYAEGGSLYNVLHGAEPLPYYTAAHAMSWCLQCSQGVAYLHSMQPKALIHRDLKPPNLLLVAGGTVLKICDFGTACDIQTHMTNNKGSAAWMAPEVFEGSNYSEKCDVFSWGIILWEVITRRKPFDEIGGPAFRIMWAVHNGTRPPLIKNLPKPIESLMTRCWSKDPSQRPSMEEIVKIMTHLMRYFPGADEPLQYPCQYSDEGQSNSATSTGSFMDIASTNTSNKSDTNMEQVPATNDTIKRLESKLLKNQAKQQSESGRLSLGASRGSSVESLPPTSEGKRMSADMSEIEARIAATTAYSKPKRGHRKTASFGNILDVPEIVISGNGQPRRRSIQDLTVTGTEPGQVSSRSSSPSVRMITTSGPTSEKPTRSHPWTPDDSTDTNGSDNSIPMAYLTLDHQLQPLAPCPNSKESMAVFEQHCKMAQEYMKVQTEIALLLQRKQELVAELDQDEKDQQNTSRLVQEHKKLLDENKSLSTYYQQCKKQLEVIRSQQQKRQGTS
# Chain of UniProt Q9H1B7 (Q9H1B7 whole entry, looked up): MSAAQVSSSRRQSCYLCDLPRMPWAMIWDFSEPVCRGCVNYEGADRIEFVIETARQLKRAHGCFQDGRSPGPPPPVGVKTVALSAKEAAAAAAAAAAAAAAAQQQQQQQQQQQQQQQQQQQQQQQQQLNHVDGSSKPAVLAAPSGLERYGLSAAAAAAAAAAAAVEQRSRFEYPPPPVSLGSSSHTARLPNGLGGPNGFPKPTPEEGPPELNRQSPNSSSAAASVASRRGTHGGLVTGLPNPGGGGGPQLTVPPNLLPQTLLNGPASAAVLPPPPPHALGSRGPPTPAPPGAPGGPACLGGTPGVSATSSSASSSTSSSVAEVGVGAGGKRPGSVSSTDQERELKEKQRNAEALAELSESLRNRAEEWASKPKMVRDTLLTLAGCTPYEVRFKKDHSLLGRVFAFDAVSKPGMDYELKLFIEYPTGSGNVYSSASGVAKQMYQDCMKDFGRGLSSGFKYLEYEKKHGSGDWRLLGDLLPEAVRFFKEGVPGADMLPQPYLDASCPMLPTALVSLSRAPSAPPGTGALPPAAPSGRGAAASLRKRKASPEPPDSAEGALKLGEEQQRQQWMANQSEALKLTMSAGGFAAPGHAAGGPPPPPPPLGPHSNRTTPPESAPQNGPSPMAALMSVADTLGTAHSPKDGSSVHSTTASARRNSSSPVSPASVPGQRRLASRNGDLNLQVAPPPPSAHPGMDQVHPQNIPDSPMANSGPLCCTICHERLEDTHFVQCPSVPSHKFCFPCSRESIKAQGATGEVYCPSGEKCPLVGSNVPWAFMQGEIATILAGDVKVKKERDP
# Chain of UniProt Q9Y2U8 (Q9Y2U8 whole entry, looked up): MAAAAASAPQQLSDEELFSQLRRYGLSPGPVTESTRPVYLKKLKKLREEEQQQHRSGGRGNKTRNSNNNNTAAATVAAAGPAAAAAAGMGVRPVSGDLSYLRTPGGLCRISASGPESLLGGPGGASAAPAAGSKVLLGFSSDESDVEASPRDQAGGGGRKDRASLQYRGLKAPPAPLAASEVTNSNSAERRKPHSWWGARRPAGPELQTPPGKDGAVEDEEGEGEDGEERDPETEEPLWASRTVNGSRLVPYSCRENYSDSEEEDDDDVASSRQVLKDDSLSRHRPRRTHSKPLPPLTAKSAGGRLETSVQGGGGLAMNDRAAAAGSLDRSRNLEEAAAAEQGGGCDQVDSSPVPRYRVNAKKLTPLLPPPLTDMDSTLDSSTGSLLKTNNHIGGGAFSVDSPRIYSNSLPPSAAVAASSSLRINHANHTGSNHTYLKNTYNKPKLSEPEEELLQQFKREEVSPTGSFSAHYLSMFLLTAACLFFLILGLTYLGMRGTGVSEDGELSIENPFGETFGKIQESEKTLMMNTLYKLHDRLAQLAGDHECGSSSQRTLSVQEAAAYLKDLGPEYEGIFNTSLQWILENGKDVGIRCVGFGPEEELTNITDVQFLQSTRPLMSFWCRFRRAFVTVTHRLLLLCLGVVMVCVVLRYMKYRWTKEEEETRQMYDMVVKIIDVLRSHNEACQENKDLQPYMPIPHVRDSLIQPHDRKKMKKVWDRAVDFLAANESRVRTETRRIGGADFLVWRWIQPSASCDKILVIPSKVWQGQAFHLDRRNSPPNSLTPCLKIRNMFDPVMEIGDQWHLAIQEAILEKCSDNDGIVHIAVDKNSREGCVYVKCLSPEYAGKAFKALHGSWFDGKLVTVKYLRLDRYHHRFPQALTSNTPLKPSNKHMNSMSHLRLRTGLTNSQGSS
# Chain of UniProt P53778 (P53778 whole entry, looked up): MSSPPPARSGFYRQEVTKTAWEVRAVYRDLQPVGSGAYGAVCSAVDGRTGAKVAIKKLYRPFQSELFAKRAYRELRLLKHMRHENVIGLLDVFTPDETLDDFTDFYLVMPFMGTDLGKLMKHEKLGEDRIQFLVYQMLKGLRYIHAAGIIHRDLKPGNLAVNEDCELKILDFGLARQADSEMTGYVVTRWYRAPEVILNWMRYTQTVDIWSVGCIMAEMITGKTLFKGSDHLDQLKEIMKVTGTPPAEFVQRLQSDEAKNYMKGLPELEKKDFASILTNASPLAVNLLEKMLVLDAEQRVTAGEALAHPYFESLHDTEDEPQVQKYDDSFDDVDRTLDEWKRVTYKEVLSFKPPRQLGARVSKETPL
Target,log2 fold change (bafetinib),log2 fold change [1],log2 fold change (nilotinib),log2 fold change [2],log2 fold change (dasatinib),log2 fold change [3],log2 fold change [4],log2 fold change [5],log2 fold change (tipifarnib),log2 fold change (mubritinib)
LEMD3 (UniProt Q9Y2U8),-0.171,-0.114,-0.127,-0.026,-0.106,0.037,0.163,0.049,-0.008,0.001
KLHDC4 (UniProt Q8TBB5),0.012,-0.018,0,-0.067,0.107,0.156,-0.175,-0.23,0.106,-0.333
LNPK (UniProt Q9C0E8),-0.081,-0.035,-0.001,-0.009,0.052,-0.007,0.025,0.011,0.054,0.072
KTN1 (UniProt Q86UP2),0.042,0.013,-0.117,0.055,-0.013,0.063,-0.081,-0.03,-0.064,-0.032
MIA2 (UniProt Q96PC5),-0.068,-0.029,-0.002,-0.048,-0.051,-0.038,-0.058,0.041,0.029,-0.046
MAP3K7 (UniProt O43318),0.029,0.085,-0.105,-0.028,-0.038,0.059,-0.095,-0.026,-0.064,0.046
ITPRIP (UniProt Q8IWB1),-0.126,-0.016,-0.109,0.035,-0.041,-0.08,0.073,0.012,-0.007,0.061
ILK (UniProt Q13418),-0.038,-0.012,0.122,-0.024,-0.07,-0.002,0.027,0.005,-0.023,0.048
MIF (UniProt P14174),0.012,0.034,0.088,0,0.052,-0.052,0.067,0.076,-0.029,0.021
MAP2K7 isoform 4 (UniProt O14733),-0.086,0,-0.035,0.025,-0.075,-0.039,-0.006,0.02,0.027,-0.018
LUC7L2 (UniProt Q9Y383),0.035,0.002,0.059,-2.75 (active),-0.01,-0.007,-0.033,-0.059,0.049,-0.07
LIAS (UniProt O43766),-0.034,-0.079,0.038,0.003,0.028,-0.059,-0.017,0.059,0.098,0.002
LDLR (UniProt P01130),0.005,-0.029,0.041,-0.027,0.056,-0.064,0.013,0.029,0.097,-0.082
KIF2C (UniProt Q99661),0.1,0.122,-0.082,-0.054,-0.15,0.032,0.053,0.039,-0.103,0.081
LARP7 isoform 3 (UniProt Q4G0J3),-0.045,0.041,0.01,-0.298 (active),-0.063,-0.249,0.021,0.029,0.021,-0.05
"LRBA, A0A494BZW2",-0.041,0.044,0.019,-0.016,-0.144,0.053,-0.076,0.123,-0.26,-0.03
KIF21A isoform 4 (UniProt Q7Z4S6),0.051,0.079,-0.104,0.083,-0.193,0.037,-0.066,-0.073,-0.039,0.11
MCUR1 (UniProt Q96AQ8),0,0,0.015,0.015,-0.037,-0.004,0.031,-0.091,-0.028,0.044
MAP3K4 isoform 2 (UniProt Q9Y6R4),-0.059,-0.095,0.008,0.221 (active),0.534 (active),0.027,-0.031,0.021,-0.032,0.016
KPNA6 (UniProt O60684),-0.071,0.078,-0.054,-0.038,-0.067,0.003,-0.098,-0.015,-0.033,-0.067
IRF3 (UniProt Q14653),0.033,0.023,0.066,-0.191,-0.1,-0.04,0.106,0.005,-0.023,0.039
KLC2 (UniProt Q9H0B6),0.013,0.018,-0.049,-0.388 (active),-0.07,0.025,0.05,0.046,0.031,0.009
MAPK12 (UniProt P53778),-0.037,0.008,-0.054,-0.254,-0.079,-0.035,0.34 (active),-0.077,-0.007,0.061
MICU1 isoform 3 (UniProt Q9BPX6),-0.098,0.106,-0.037,-0.012,-0.065,-0.022,-0.012,-0.055,-0.019,-0.064
MAP4 (UniProt E7EVA0),0.311,-0.028,-0.014,0.015,0.168,-0.018,-0.166,-0.036,0.019,0.055
IRF2BPL (UniProt Q9H1B7),-0.038,0.012,-0.07,-0.034,-0.034,-0.029,0.083,-0.084,-0.067,-0.055
MDC1 (UniProt Q14676),-0.1,-0.269,0.037,0.02,0.398,-0.191,-0.031,-0.043,0.058,-0.038
